# PubChem BioAssay
# Activity calls are given as the source filed them.
# Biological target: Homeobox protein Hox-A13 (Mus musculus) (UniProt Q62424)
# Assay: disruptors of Hoxa13 oligonucleotide interaction – biochemical, fluorescence polarization, labeled oligonucleotide, primary screen (AID 1185)
# Conditions: Hoxa13:DNA binding, 15 min, higher = more signal, called active from +8 up or from −8 down
# Homeobox protein Hox-A13 (Mus musculus), sequence (Q62424 whole entry, looked up): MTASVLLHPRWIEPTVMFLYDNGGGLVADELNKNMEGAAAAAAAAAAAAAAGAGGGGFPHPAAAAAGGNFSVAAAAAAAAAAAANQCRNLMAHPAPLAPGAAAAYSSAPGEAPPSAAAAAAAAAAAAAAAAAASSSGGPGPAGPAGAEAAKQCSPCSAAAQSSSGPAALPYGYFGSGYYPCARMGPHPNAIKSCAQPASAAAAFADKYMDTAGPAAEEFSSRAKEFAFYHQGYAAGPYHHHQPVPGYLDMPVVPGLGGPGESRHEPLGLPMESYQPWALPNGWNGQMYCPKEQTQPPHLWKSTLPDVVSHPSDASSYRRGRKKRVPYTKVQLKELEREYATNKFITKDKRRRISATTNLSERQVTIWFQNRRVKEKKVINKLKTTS
row,SMILES,z-score
1,COc1ccc([Si](C)(C)[C@@H]2[C@@H](CCO)O[C@]3(C(=O)N(Cc4ccc(NC(=O)[C@H](C)O)cc4)c4ccccc43)[C@H]2C)cc1,-4.05 (inactive)
2,O=C(NCc1ccccc1)[C@@]1(CCS(=O)(=O)c2ccccc2)COC(c2ccc(OCCCO)cc2)=N1,-4.72 (inactive)
3,C=C(C)[C@@H]1CC=C(C(O)C2C=CC3C(=O)NC(=O)C3N2Nc2ccccn2)CC1 (stereo not given in full),-3.65 (inactive)
4,CCOC(=O)[C@H]1C/C=C/C[C@H](C(=O)OCC)C(=O)O[C@H]2[C@@H](OC)O[C@H](CO)[C@@H](OC(=O)Nc3ccc(Br)cc3)[C@@H]2OC1=O,-0.239 (inactive)
5,C=CCC(OC(C)=O)[C@@H]1[C@@H](N(Cc2ccc(-c3ccccc3)cc2)C(=O)c2ccc(C)cc2)c2cc(OCCCO)ccc2N1C(=O)c1ccc(-c2ccccc2)cc1 (stereo not given in full),-1.35 (inactive)
6,C=CC[C@]1(C(=O)O)N=C(c2ccc(OCCCO)cc2)O[C@H]1c1ccccc1N=[N+]=[N-],-5.25 (inactive)
7,CN(C)CCCC[C@@H]1NC(=O)[C@@H]2C[C@H](C(=O)NCCCCCNC(=O)CS)[C@H](c3ccc(O)cc3)N2C1=O,-0.848 (inactive)
8,C=CC[C@]1(C(N)=O)N=C(c2ccc(OCCCO)cc2)O[C@H]1c1ccccc1CN=[N+]=[N-],-2.82 (inactive)
9,C[C@H]1NC(=O)[C@@H](C)NC(=O)[C@@]23C(=O)N[C@@H](Cc4ccccc4)C2[C@H](C)[C@@]2(C)O[C@H]2C3/C=C/C/C=C\CNC1=O (stereo not given in full),-3.98 (inactive)
10,C[C@]1(C(=O)NCCN2CCOCC2)c2ccccc2C(=O)N(Cc2ccccc2)[C@H]1c1ccc(CO)cc1,-3.99 (inactive)
